HIV TAR-Tat: HIV-1 TAR-Tat binding disruption | HIV-1 TAR RNA, Tat peptide displacement FRET; stronger effect = higher value | z-score (no concentration beside the values) | actives 0.6% (n = 100,000) | AID 1259389; active = z-score of 3 or more in at least 2 runs
CDC25B-CDK2 inh: human CDC25B-CDK2/CyclinA binding inhibition | P30305+P24941 | HTRF CDC25B-CDK2/CyclinA binding, anti-His/anti-Flag; stronger effect = higher value | actives 0.72% (n = 94,000) | z-score (test concentration not listed) | AID 1259370; in the data active = z-score above about 3.2
Active calls of the source: *; · = no result given; ! = not active in a repeat. Most compounds without a hit are left out; they make up all but 0.9% or so of the library.

SMILES	HIV TAR-Tat	CDC25B-CDK2 inh
O=C(N[C@@H](Cc1ccccc1)C(=O)CCl)OCc1ccccc1	0.24	-2.2
C=CCOc1ccc(C2CC(=O)Nc3c2c(C)nn3-c2nncc(-c3ccc(F)cc3)n2)cc1 (stereo not given)	16*	-1.7
O=C(Nc1ccc(-n2nncc2-c2ccco2)cc1)c1cnc2n(c1=O)CCS2	7.3*	·
COc1ccc(-c2ccc3c(n2)sc2c(O)cc(=O)[nH]c23)cc1OC	5.1	-0.51
CC1(C)CC(=O)C2=C(C1)Nc1ccccc1NC2c1ccccc1F (stereo not given)	-14	-1
COc1ccccc1-c1noc2ncnc(NCCCN3CCCC3)c12	0.51	·
CCc1cc2c(=S)[nH]cnc2s1	·	-0.86
CCCNC(=O)c1cc2oc3ccccc3c2n1C	0.61	-1.9
COc1ccc(C2NC(=O)c3n[nH]c(-c4ccco4)c32)cc1OC (stereo not given)	1.4	1.2
CCc1ccc(S(=O)(=O)Nc2cccc(N3CCCS3(=O)=O)c2)s1	0.55	·
Cc1nnc(NC(=O)c2cc(-c3ccc(Cl)cc3)nc3ccccc23)s1	·	-4.8
COc1cccc(C2N3CC4(C)CN2CC(c2ccccc2)(C3)C4=O)c1O (stereo not given)	4.2*	-2.2
COc1ccccc1N1CSC2=C(C#N)C(c3ccc(SC)cc3)CC(=O)N2C1 (stereo not given)	-1.4	4.6*
COC(=O)c1cc(=O)c(O)c2c(O)c(O)ccc2c1	25*	·
O=C(Nc1ccc(F)c(F)c1)c1cc2cc3ccc(Cl)cc3nc2o1	3.9	·
C=CCN1/C(=C/c2cc[n+](C)cc2)Sc2ccccc21	4.1*	0.36
CC1CCN(c2cc(NC(C)C)c3c4c(onc24)-c2ccccc2C3=O)CC1	2.3	-0.91
Oc1ccccc1Nc1nc(NCc2ccco2)c2ccccc2n1	8.7	-1.2
CCOCCCNc1cc(N2CCOCC2)c2noc3c2c1C(=O)c1ccccc1-3	6.8*	0.63
CCCCCOC(=O)C1=C(C)Nc2ncnn2C1c1ccc(Br)cc1 (stereo not given)	0.94	-0.47
COCCNC(=O)Nc1ccc2nc3c4ccccc4c4ccccc4c3nc2c1	·	20*
Cc1nc(N2CCCCC2)c2c(C)c(C(=O)N3CCCC3)sc2n1	·	-2.9
O=C1C[C@@H](c2ccc(O)cc2)Oc2cc(O)cc(O)c21	2.9	·
COc1ccc(Br)cc1C1CC(=O)N2CN(Cc3ccco3)CSC2=C1C#N (stereo not given)	-1.3	-0.21
COc1ccc(N2COc3cc4c(cc3C2)OCO4)cc1	·	-4.4
SMILES	HIV TAR-Tat	CDC25B-CDK2 inh
CCc1nnc2sc(NC(=O)c3ccco3)nn12	1.5	-1.6
COc1ccc(C2C3=C(Nc4ncnn42)c2ccccc2OC3c2ccc(SC)cc2)cc1OC (stereo not given)	1.5	·
Cc1ccc(-n2nnc(-c3nc(-c4cccnc4)no3)c2N)cc1C	-0.47	·
NNC(=O)c1csc(-c2ccccc2)n1	·	-1.1
CC(C)Cn1cc(NC(=O)N(Cc2ccccc2)C(C)C)c2ccccc2c1=O	6.6*	·
CCOc1ccc(-c2noc(-c3nnn(-c4ccc(Br)cc4)c3N)n2)cc1	0.02	·
CCc1ccc(C(=O)c2cnc3cc4c(cc3c2N2CCCC2)OCO4)cc1	-0.89	-0.75
Fc1ccc(-c2cn3ccccc3n2)cc1	1.2	1.2
CCOC(=O)c1nc(Nc2cc(C)ccc2C)c2c(C)noc2n1	0.44	·
C#CCOc1c(Cl)cc(/C=c2\sc3nc4cc(C)c(C)cc4n3c2=O)cc1OC	·	-1.9
Cc1nn(-c2nncc(-c3ccc(F)cc3)n2)c2c1C(c1ccc(C(=O)O)cc1)CC(=O)N2 (stereo not given)	3.7*	-2
CCCN(C(=O)c1noc2c1CCc1sccc1-2)c1ccc(F)cc1	0.69	·
CC(C)c1nn2c(=O)cc(COc3cccc(NS(=O)(=O)c4ccc(Cl)cc4)c3)nc2s1	0.94	-0.4
COc1ccc(-c2cc3c4c(C)n(Cc5ccccc5)c(C)c4c(C)nn3c2)cc1	-0.42	-1.8
COC(=O)c1sc2ccccc2c1Cl	1.9	1.3
Cc1cc2c(NC(=O)c3ccccc3C(=O)O)cccc2nn1	·	21*
O=C(Nc1ccc(Cl)cn1)c1c2c(nc3ccccc13)C(=O)N(C1CCCCC1)C2	0.69	·
CCOc1ccc(S(=O)(=O)[C@H]2CS(=O)(=O)C[C@@H]2NCCc2ccc(Cl)cc2)cc1	-0.37	-1
COc1ccc(-c2nc(C(N)=O)c3[nH]c(=O)n(CC4CCCO4)c3n2)cc1OC (stereo not given)	1.4	·
CCN(CC)CCCn1c(C)c(C)c2c1ncn1nc(-c3cccc(C)c3)nc21	1.8	-0.78
CCOc1ccc(C2CC(=O)N3CN(CCO)CSC3=C2C#N)cc1 (stereo not given)	1.3	0.17
O=C(O)c1ccc2c(c1)[C@@H]1C=CC[C@@H]1[C@H](c1cccc(Cl)c1)N2	·	0.38
CCOC(=O)c1sc(NC(=O)c2ccc(Cl)cc2)nc1C	·	-1.9
COc1cccc(C2CC(=O)N3CN(c4ccccc4)CSC3=C2C#N)c1OC (stereo not given)	1.7	3.5*
COc1ccc(Nc2nc(-c3ccccn3)cs2)cc1	1.6	-1.8
SMILES	HIV TAR-Tat	CDC25B-CDK2 inh
CCCCCn1c(=O)c2c(nc3n2CCN3c2ccc(C)cc2)n(C)c1=O	5.2*	·
COc1ccc(-c2cc(=O)c3c(O)cc(O)cc3o2)cc1	1.7	·
NC(N)=NS(=O)(=O)c1ccc(N/C=C\C(=O)c2ccc3ccccc3c2)cc1	·	18*
CC1CCCC(NC(=O)C2(C)Cn3c(cc4occc43)C(=O)N2C2CCCC2)C1C (stereo not given)	0.67	·
O=c1cc(-c2ccc(O)c(O)c2)oc2cc(O)cc(O)c12	33*	·
Cc1ccc(N2CSC3=C(C#N)C(c4ccccc4)CC(=O)N3C2)cc1Cl (stereo not given)	-5.7	5.6*
COC(=O)c1c(C)oc2ccc(NS(=O)(=O)c3ccc(Cl)cc3)cc12	0.19	-0.32
Cc1cccc(CSc2nc3c(c(=O)[nH]2)C(c2cc(F)cc(F)c2)CC(=O)N3)c1 (stereo not given)	2.5	1.5
Cn1c(C(=O)Nc2ccc(Oc3ccccc3)cc2)cc2c(=O)n3ccccc3nc21	1.2	·
CC(C)(C)C1CCc2c(sc3nc(CCC(=O)N4CCC(C(N)=O)CC4)[nH]c(=O)c23)C1 (stereo not given)	0.16	·
O=C(Nc1ccccc1Cl)c1cnn(-c2ccc(F)cc2)c1-n1cccc1	0.93	·
CCC1Sc2ccc(S(=O)(=O)N3CCc4ccccc43)cc2NC1=O (stereo not given)	-0.27	·
c1ccc(C2Nc3cccc4cccc(c34)N2)cc1	10*	0.48
O=C(O)c1ccc2nc(-c3ccco3)c(-c3ccco3)nc2c1	51*	·
CC(C)(C)c1nc2scc(-c3ccccc3)c2c(=O)o1	1.1	5.9*
CCc1cc(C=N)c([S-])s1.CCc1cc(C=N)c([S-])s1.[Zn+2]	·	19*
CC(=O)Nc1ccc(S(=O)(=O)Nc2cccc(C(=O)Nc3ccccc3C(=O)O)c2)cc1	·	-2.6
Cc1csc2nc(CN(C)c3ccccc3)cc(=O)n12	4.5*	·
N#Cc1nc(/C=C/c2ccc(F)cc2)oc1NCCN1CCOCC1	0.63	-0.44
Cc1cccc(N(C)c2c(-c3ccc(C)c(C)c3)c(=O)c2=O)c1	0.37	·
CC1(C(=O)NC2CCCCC2)Cn2c(ccc2-c2ccco2)C(=O)N1Cc1ccco1 (stereo not given)	-6.9	·
O=C(NC(=S)Nc1ccc2nn(-c3cccc4ccccc34)nc2c1)c1cccs1	·	-0.81
